Inconclusive results are not listed. A call without a number means that no potency is given here. Calls of active or inactive are those of the source. Calls follow the shape of the dose curve; as a rule, active = well fitted inhibition curve with a large enough effect; inconclusive = small, poorly fitted or top-dose-only effect; inactive = flat fitted curve, though single readings scatter.

Sequence of Calcium and integrin-binding protein 1 (Homo sapiens) (Q99828 whole entry, looked up): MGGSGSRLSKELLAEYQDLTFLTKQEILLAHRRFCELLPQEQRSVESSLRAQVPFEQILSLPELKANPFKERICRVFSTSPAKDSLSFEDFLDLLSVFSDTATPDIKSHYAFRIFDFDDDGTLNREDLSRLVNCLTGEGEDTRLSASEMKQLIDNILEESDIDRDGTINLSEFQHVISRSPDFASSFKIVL

This test addresses Calcium and integrin-binding protein 1 (Homo sapiens) (UniProt Q99828). Kind of test: Primary qHTS for Identification of Calcium Integrin Binding Protein 1 (CIB1) Competitor (AID 1508620).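 Also: GST tagged CIB1 binding a fluorescein labelled alphaIIb integrin peptide tracer; top concentration of the series differs between compounds.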 To be noted: CIB1-GST / FITC-alphaIIb peptide fluorescence polarization; series mostly up to 114 µM. In short, it runs like this:
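Fluorescence polarization competition: CIB1-GST (1 uM final) preincubated with compound 15 min at room temperature, then FITC-labeled alphaIIb peptide (100 nM final) added for another 15 min. Polarization read at Ex 480/Em 540.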
(In qHTS, concentration-response curves come from the screen itself.)
Regarding `Cc1cc(-c2ccccc2)n2ncc(C(=O)Nc3ccc(Cl)c(Cl)c3)c2n1`, the Potency entry is “inactive”.

With `CN1CCOc2cc(S(=O)(=O)N3CCN(S(=O)(=O)c4c(F)cccc4F)CC3)cnc21`, the Potency result is “inactive”.

Turning to `COc1ccc(C(=O)c2ccc(-c3no[n+]([O-])c3C#N)cc2)cc1`, the Potency entry was “inactive”.

Take `Cc1cc(N[S+](=O)([O-])c2cc3c(cc2Cl)NC(=O)CO3)ccc1Cl`: the Potency result is “inactive”.

Take `COc1cc(NC(=S)N2CCN(c3cccc(C(F)(F)F)c3)CC2)nc2ccccc12`: the Potency result was “inactive”.

In the case of `Cc1cn([C@H]2C[C@H](N[S+](=O)([O-])c3ccc4c(c3)OCCO4)[C@@H](CO)O2)c(=O)[nH]c1=O`, the Potency entry is “inactive”.

Turning to `Fc1cccc(CNc2ncnc3ccc(-c4ccoc4)cc23)c1`, the Potency entry is “inactive”.

Take `O=c1c2ccccc2nc(-c2ccccc2O)n1Cc1ccccc1`: the Potency result was “inactive”.

`Cc1ccc(NS(=O)(=O)c2cc3c(cc2/C=C/c2ccccc2)NC(=O)CO3)cc1C`: the Potency entry is “inactive”.

Consider `O=C1C2=C(CN1c1ccccc1)NC(Nc1nc3ccccc3o1)=NC2c1ccccc1Cl` (stereo not given), for which the Potency entry was “inactive”.

Regarding `Cc1cccc(-n2cnc3cc(C(=O)N4CCC(Br)CC4)ccc32)c1`, the Potency entry was “inactive”.

For the compound `Fc1c(-c2ccc3ncnc(NCc4cccs4)c3c2)ccc2c1OCO2`, the Potency entry is “inactive”.

As for `Fc1ccc(CNc2nc(-c3ccccc3C(F)(F)F)nc3ccccc23)cc1`, the Potency entry was “inactive”.

For `COc1cccc(C2=Nn3c(nnc3-c3ccccc3OC)SC2)c1`, the Potency entry is “inactive”.

Consider `COc1cc(O)c(C(CC(=O)N2CCC(Cc3ccccc3)CC2)c2ccc(C)cc2)c(OC)c1` (stereo not given), for which the Potency result was “inactive”.

Take `Brc1cnc2nc(SCc3cccnc3)[nH]c2c1`: the Potency result is “inactive”.

As for `Fc1cc(Cl)cc(-c2ccc(CNc3nc(-c4ccccc4C(F)(F)F)nc4ccccc34)cc2)c1`, the Potency result was “inactive”.

In the case of `O=c1[nH]c2ccc(S(=O)(=O)N3CCN(S(=O)(=O)c4c(F)cccc4F)CC3)cc2[nH]c1=O`, the Potency entry was “inactive”.

Turning to `O=C(Nc1nnc(-c2ccco2)o1)c1ccncc1`, the Potency entry was “inactive”.

For the compound `Nc1ccc(-c2ccc(NC(=O)c3cccs3)cn2)cc1`, the Potency result was “inactive”.

With `O=S(=O)(c1ccc2c(c1)OCCO2)N1CCN(S(=O)(=O)c2ccc3nc(Cl)c(Cl)nc3c2)CC1`, the Potency result was “inactive”.

Take `O=C(Nc1nnc(-c2ccncc2)s1)Nc1cccc2ccccc12`: the Potency entry was “inactive”.

Regarding `Oc1cc(Nc2ccncc2)cc2cccnc12`, the Potency entry is “inactive”.

With `CC(C)(C)OC(=O)NCc1nnc(-c2cc3ccccc3[nH]2)o1`, the Potency result was “inactive”.

Consider `Brc1ccccc1-c1nc(NCc2ccc(-c3cccnc3)cc2)c2ccccc2n1`, for which the Potency result was “inactive”.

Take `O=C1CCCC2=C1C(c1[nH]ncc1Cl)N=C(Nc1nc3ccc(Cl)cc3o1)N2` (stereo not given): the Potency result was “inactive”.

Take `Cc1ccc(OCCn2c(CCNC(=O)CCc3ccccc3Br)nc3ccccc32)cc1`: the Potency entry was “inactive”.

For `CCOC(=O)C1CCN(C(=O)C(C)(C)NC(=O)Nc2ccc(Cl)cc2Cl)CC1`, the Potency entry was “inactive”.

For `Cc1ccc(OCCn2c(CCNC(=O)Cc3cccc4ccccc34)nc3ccccc32)cc1`, the Potency result is “inactive”.

Consider `COc1ccc(C2=Nn3c(nnc3-c3cccc(OC)c3OC)SC2)cc1`, for which the Potency result was “inactive”.

For `CCOC(=O)CCc1cc(F)c(S(=O)(=O)N2CCN(S(=O)(=O)c3ccc4c(c3)OCCO4)CC2)cc1F`, the Potency entry was “inactive”.

For `O=C(Nc1cccnc1)c1ccco1`, the Potency result was “inactive”.

As to `COc1ccc(-c2nc3ccccc3n2Cc2ccccc2)cc1COc1ccc(NC(C)=O)cc1`, the Potency entry is “inactive”.

`Cc1ccc(OCCn2c(CCNC(=O)c3ccccc3C)nc3ccccc32)cc1`: the Potency entry is “inactive”.

`Cc1ccnc(NC(=S)N2CCN(c3ccc(O)cc3)CC2)c1`: the Potency entry was “inactive”.

With `Cn1ncc(Cl)c1C1N=C(Nc2nc3ccccc3o2)NC2=C1C(=O)CCC2` (stereo not given), the Potency result was “inactive”.

Take `Cc1cccc(-n2cnc3cc(C(=O)N4CCCC(C(C)C)C4)ccc32)c1` (stereo not given): the Potency result is “inactive”.

Take `O=C(NCc1ccc(F)cc1)n1cc(P(=S)(c2ccccc2)c2ccccc2)c2ccccc21`: the Potency entry was “inactive”.

For the compound `Cc1cc2c(s1)c1cnn(Cc3ccc(C#N)cc3)c(=O)c1n2C`, the Potency entry was “inactive”.

For the compound `Cc1ccc(OCCn2c(CCNC(=O)COc3ccccc3Br)nc3ccccc32)cc1`, the Potency entry was “inactive”.

Source of the values: PubChem BioAssay (NCATS).
